Reference: PubChem BioAssay AID1851 (National Center for Advancing Translational Sciences (NCATS), 2009)
“And” between values parts separate entries of the source, which are not always exact repeats. Equal values may be shown once. About 5,100 (32%) of roughly 16,000 compounds were called active. Roughly 25% stayed inconclusive and do not appear here. The call rests on the fitted dose curve; in most records, active means well fitted curve in the direction sought with a large enough effect; inconclusive means small, poorly fitted or top-dose-only effect, or effect the other way; inactive means no such curve, though single readings can be large or run the other way. Some of the results follow.

molecular target: Cytochrome P450 3A4 (Homo sapiens) (UniProt P08684); experiment: Cytochrome panel assay with activity outcomes; settings: recombinant CYP, pro-luciferin dealkylation, luminescence, p450-cyp3a4; series mostly up to 57.1 µM; activity, negative = inhibition: at the top concentration
Sequence (P08684 whole entry, looked up): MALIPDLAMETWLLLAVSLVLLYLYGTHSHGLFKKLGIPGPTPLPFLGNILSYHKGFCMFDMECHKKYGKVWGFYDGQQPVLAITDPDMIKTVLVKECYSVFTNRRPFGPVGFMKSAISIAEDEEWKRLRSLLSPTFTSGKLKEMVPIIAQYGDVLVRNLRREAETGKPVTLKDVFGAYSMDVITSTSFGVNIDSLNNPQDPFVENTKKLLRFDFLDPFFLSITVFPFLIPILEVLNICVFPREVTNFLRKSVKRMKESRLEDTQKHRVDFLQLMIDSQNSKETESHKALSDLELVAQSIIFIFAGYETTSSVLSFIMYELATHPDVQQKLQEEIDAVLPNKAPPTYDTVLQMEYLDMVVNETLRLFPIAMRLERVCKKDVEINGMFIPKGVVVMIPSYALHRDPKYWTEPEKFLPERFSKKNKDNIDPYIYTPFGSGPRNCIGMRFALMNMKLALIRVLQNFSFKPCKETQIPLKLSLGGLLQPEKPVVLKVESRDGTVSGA
On the % scale 0 is the no-effect control and ±100 the full control effect.

activity, negative = inhibition, inactive:
CCCC(=O)Nc1nc(C(=O)OCC)cs1 -13.8%
CCCCOC(=O)Nc1nc2ccccc2s1 0.331% [at 11.4 µM]
COc1ccc2oc(=O)c(C(=O)Oc3ccc(NC(C)=O)cc3)cc2c1 -13.8%
CCOC(=O)c1c(-c2ccc(C)cc2)csc1NC(=O)C1CC=CCC1C(=O)O (configuration not stated) -2.99% [at 2.29 µM]
C[C@@](N)(C(=O)O)c1ccc(S(=O)(=O)O)cc1 -3.33%
O=c1c(-c2cccs2)nc2cnc(Oc3ccccc3)nc2n1C1CC1 5.66%
Cc1cc(NC(=O)c2nn(C)c(C)c2[N+](=O)[O-])no1 -5.27%
O=C(NNc1nc2ccccc2s1)c1ccccc1F -13.7%
O=C1CC(N2CCOCC2)C(=O)N1c1cccc(Cl)c1 (configuration not stated) -3.01%
COc1ccc(NC(=O)N2CC3(CCN(S(C)(=O)=O)CC3)C2)cc1 -25.7%
Cc1nc2cnc(N3CCN(C)CC3)nc2n(-c2ccccc2)c1=O -12.7%
Cc1cc(C)cc(Oc2nn[nH]n2)c1 -23.8%
CCn1c(O)c(/C=C2\C=Nc3ccccc32)sc1=Nc1ccc(C)cc1 -3.41% [at 2.29 µM]
Nc1cc(C(=O)O)[nH]c(=O)n1 -11.2% [at 11.4 µM]
O=C(Nc1ccccc1)OCc1cc(-c2ccc(Cl)cc2)on1 3.33% [at 2.29 µM]
N/C(CC/C(N)=N/O)=N\O -5.56% [at 11.4 µM]
COC(=O)c1[nH]c2ccc(Br)cc2c1NC(=O)Oc1ccccc1 10.3% [at 2.29 µM]
NC(=O)c1ccc(-c2ncc(-c3ccccc3)o2)cc1 -23.2%
O=C(COc1ccc(Br)cc1)Nc1ccc([N+](=O)[O-])cn1 -23.2%
Cc1ccc(-n2[nH]c(=O)c3cccnc32)cc1 -5.23%
COC(=O)CSc1nnc(C)n1-c1cccc(OC)c1 -15%
N#CC1(Nc2ccc(-c3ccc(NC4(C#N)CCCC4)cc3)cc2)CCCC1 -20.9% [at 11.4 µM]
CN(C)S(=O)(=O)c1ccc(C(=O)Nc2ccc(CN3CCCC3)cc2)cc1 24.6%
O=C(c1ccco1)N1CCN(C(=O)c2nn3cccnc3c2Cl)CC1 21.1%
O=C(O)/C=C\C(=O)Nc1ncn[nH]1 -3.91% [at 11.4 µM]
CCN1CCN(c2cc(=O)n(-c3cc(Cl)ccc3C)c(=O)[nH]2)CC1 6.28%
CN(C(=O)c1ccncc1)c1ccccc1 -11.8% [at 11.4 µM]
Cc1ccc2c(c1)/C(=N/OC(=O)c1ccc(F)cc1)CCS2 24.5%
O=c1cc(-c2ccccc2)[nH]c2nc(Cl)ccc12 -5.23%
CCCOc1ccc(/C=C/C(=O)Nc2ccc([N+](=O)[O-])cc2C)cc1 2.56% [at 11.4 µM]
O=C1CCCC=C1[C@@H](O)C1CCCCC1 -18.7% [at 11.4 µM]
CC(=O)C=NCC(=O)O -0.504% [at 11.4 µM]
O=C(c1cccc(F)c1)N1CCC2(CC1)CN(c1ccncc1)C2 22.2%
Nc1nc(N)c(N=Nc2ccc(C(=O)O)c(O)c2)c(N)n1 -18% [at 11.4 µM]
N=c1sccn1CC(=O)Nc1cccc(Oc2ccccc2)c1 -7.61% [at 11.4 µM]
O=C(CSc1nc2ccccc2s1)c1sc2sc3ccccc3[n+]2c1O -12.2% [at 11.4 µM]
COc1ccc(-n2c(=O)c(-c3cccc(C#N)c3)nc3cnc(N4CCNCC4)nc32)cc1 -26.2%
CC1=C[N+](=O)c2ccccc2[N+]1=O -3.77% [at 11.4 µM]
COc1ccc(CO/N=C/c2c(C)[nH]c(=O)[nH]c2=O)cc1 -11.9%
O=C(N/N=C\c1cccc(O)c1)c1ccncc1 -5.33% [at 11.4 µM]
CC1(C)O[C@@H]2O[C@H]([C@H](O)CO/N=C3/[C@H]4O[C@@H]4[C@@H](O)[C@H]4[C@H]3CCn3c(=O)n(-c5ccccc5)c(=O)n34)[C@@H](O)[C@@H]2O1 -8.83% [at 11.4 µM]
CN(C)C(=O)c1ccc(-n2nc(C(F)(F)F)c3c2CCCC3)cc1 5.72% [at 2.29 µM]
O=C(c1ccco1)N1CCC2(CC1)CN(Cc1cc(C(F)(F)F)cc(C(F)(F)F)c1)C2 -18.1%
CN1CCc2c(sc3c2c(=O)n(-c2ccccc2)c2nncn32)C1 23.3%
CN(C)CCCN1c2ccc3ccccc3c2Sc2cccc(Cl)c21 -11.7% [at 11.4 µM]
CC(C)CC(=O)O/N=C1\C(=O)N(c2ccccc2)c2ccccc21 18.9% [at 2.29 µM]
O=C(NCCCN1CCN(c2cccc(Cl)c2)CC1)C1CCC(=O)N1Cc1ccccc1Cl (configuration not stated) -7.41% [at 2.29 µM]
CCOc1cc2c(C)cc(=O)oc2cc1Cl -19.3%
c1ccc(-c2csc3ncn4cnnc4c23)cc1 -24.1%
CN1CC[C@@]2(CCCN(C(=O)c3cccc(F)c3)C2)C1 -27.3%
COc1cccc(NC(=O)COC(=O)c2nc3nccc(C)n3n2)c1 -9.81%

AC50, active:
CCCNc1c(F)c(F)c2c(C)c3ccccc3nc2c1F 6.31 µM
COc1ccc(C(=O)N2CCC[C@@]3(CCN(CC(C)C)C3)C2)cc1 7.94 µM
CCOc1ccccc1C1C(C(N)=O)=C(C)Nc2nc(-c3ccc(OC)cc3)nn21 (configuration not stated) 12.6 µM
O=C(c1cnccn1)N1CCC[C@@]2(CCN(Cc3cc(C(F)(F)F)cc(C(F)(F)F)c3)C2)C1 7.94 µM
Cc1noc(C)c1C(=O)N1CCC[C@@]2(CCN(C(=O)Nc3ccccc3)C2)C1 15.8 µM
Cc1ccc(C(=N)c2ccccc2Cc2cccc3ccccc23)c2ccccc12 3.98 µM
O=C(CCCn1c(=S)[nH]c2ccc(Br)cc2c1=O)N1CCN(c2ccccn2)CC1 1.26 µM
Cc1nc2cc(NC(=O)CSc3nc4c(C)cccc4cc3C#N)ccc2s1 2.82 µM
Cc1ccc(S(=O)(=O)CCCS(=O)(=O)c2ccc(C)cc2)cc1 12.6 µM
FC(F)(F)c1cc(-c2ccco2)nc(NCc2cccs2)n1 25.1 µM
Cc1ccc(-n2nnnc2SCC(=O)NNC(=O)c2ccco2)c(C)c1 22.4 µM
Cc1noc(C)c1-c1nccc(Nc2ccc(F)cc2)n1 12.6 µM
Cc1ccc(NS(=O)(=O)c2ccccc2Cl)c2c1CC(C)(C)O2 0.708 µM
COC(=O)[C@@]1(Cc2ccccc2)[C@H]2c3cc(C(=O)N4CCCC4)n(Cc4ccsc4Br)c3C[C@H]2CN1C(=O)c1ccccc1 3.98 µM
CCN(CC)CCCN(Cc1cc2ccc(C)c(C)c2[nH]c1=O)C(=O)NC1CCCCC1 2.82 µM
CCc1nc(SCC(=O)c2ccc(Cl)s2)c2oc3ccccc3c2n1 7.94 µM
COc1ccc(C(=O)N2CCCCC2)cc1S(=O)(=O)Nc1ccccc1 12.6 µM
COc1cccc(Cn2c(NCc3cccnc3)nc3c2c(=O)n(C)c(=O)n3C)c1 3.16 µM
O=C(CCc1nc2ccccc2c(=O)[nH]1)OCC(=O)N1CCN(S(=O)(=O)c2ccccc2)CC1 7.94 µM
COc1ccc(N2C(=O)CSC2c2cccc(F)c2)c(OC)c1 (configuration not stated) 12.6 µM
CC(C)N=c1scc(-c2ccco2)n1/N=C/c1ccc(O)c(O)c1 12.6 µM
C=CCCC(=O)Nc1nc(C)c(-c2csc(Nc3ccc(Cl)cc3)n2)s1 10 µM
COC(=O)[C@@]1(Cc2ccc(F)cc2)[C@@H]2C(=CC(=O)[C@H]2CC(=O)C(=O)N(C)C)CN1C(=O)c1ccccc1 10 µM
O=C(c1cnccn1)N1CCC[C@@]2(CCN(c3cccc(-c4ccccc4)c3)C2)C1 3.98 µM
COc1cc(CNC(=O)CCCC/C=C\C(C)C)ccc1O 3.98 µM and 7.94 µM
CN(C)c1ccc(-c2nc3n(n2)C(c2cccnc2)C2=C(CC(C)(C)CC2=O)N3)cc1 (configuration not stated) 2.24 µM
C/C(CCN1CCCCc2nc(C)c(C)cc21)=N\OC[C@@H](O)COCc1ccco1 3.98 µM
O=C(c1ccco1)N1CCC2(CCN(Cc3ccncc3)CC2)CC1 12.6 µM
CC(=O)Nc1ccc(OCC(O)Cn2c3ccccc3c3ccccc32)c(C)c1 (configuration not stated) 3.98 µM
CC1CCCC(NC(=O)c2n[nH]c(=O)c3ccccc23)C1C (configuration not stated) 12.6 µM
O=C(NC1CCCCC1)C(c1cccs1)N(C(=O)C(F)(F)F)c1ccccc1 (configuration not stated) 7.08 µM
C/C(CCN1CCc2nc(-c3ccccc3)c(-c3ccccc3)cc2C1)=N\O[C@@H](C)CN1CCCCc2nc(C)c(C)cc21 3.98 µM
COc1ccc(-c2nnn(CC(=O)NCCc3c[nH]c4ccccc34)n2)cc1OC 8.91 µM
COc1cc(C(=O)NCCC(C)C)c([N+](=O)[O-])cc1OC 15.8 µM
O=C(O)c1ccccc1C(=O)NNc1ccc(F)cc1 11.2 µM
COc1cc(/C=C(\C#N)c2nc3c(s2)CC(C)CC3)ccc1O (configuration not stated) 25.1 µM
